Reference: PubChem BioAssay (NCATS)
Inconclusive results are not listed. The source made the active and inactive calls. The call rests on the fitted dose curve; in most records, active means well fitted inhibition curve with a large enough effect; inconclusive means small, poorly fitted or top-dose-only effect; inactive means flat fitted curve, though single readings scatter.

Tests used:
[1] = qHTS profiling for inhibitors of Plasmodium falciparum proliferation (AID 504749);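 further: 0% = DMSO vehicle and full inhibition = artemisinin control; nearly all actives have a fitted effect of over 60% in size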; conditions: P. falciparum in erythrocytes, SYBR Green DNA, 72 h
Procedure, shortened: (§1)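 Quantitative HTS: compounds pinned into medium, infected erythrocytes added (0.3% parasitemia, 2.5% hematocrit), 72 h culture at 37 C under 5% CO2. Saponin/Triton lysis with SYBR Green I, overnight RT, then fluorescence read.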

3D7 = test: as above; conditions: P. falciparum in erythrocytes, SYBR Green DNA, 72 h; series mostly up to 28.7 µM
Procedure, shortened: as §1

7G8 = test: as above; conditions: P. falciparum in erythrocytes, SYBR Green DNA, 72 h; series mostly up to 28.7 µM
Procedure, shortened: as §1

AA1029 = test: as above; conditions: P. falciparum in erythrocytes, SYBR Green DNA, 72 h; series mostly up to 28.7 µM
Procedure, shortened: as §1

AS120 = test: as above; conditions: P. falciparum in erythrocytes, SYBR Green DNA, 72 h; series mostly up to 28.7 µM
Procedure, shortened: as §1

ATS189 = test: as above; conditions: P. falciparum in erythrocytes, SYBR Green DNA, 72 h; series mostly up to 28.7 µM
Procedure, shortened: as §1

ATS95 = test: as above; conditions: P. falciparum in erythrocytes, SYBR Green DNA, 72 h; series mostly up to 28.7 µM
Procedure, shortened: as §1

C2A = test: as above; conditions: P. falciparum in erythrocytes, SYBR Green DNA, 72 h; series mostly up to 28.7 µM
Procedure, shortened: as §1

CP185 = test: as above; conditions: P. falciparum in erythrocytes, SYBR Green DNA, 72 h; series mostly up to 28.7 µM
Procedure, shortened: as §1

CP191 = test: as above; conditions: P. falciparum in erythrocytes, SYBR Green DNA, 72 h; series mostly up to 28.7 µM
Procedure, shortened: as §1

CP192 = test: as above; conditions: P. falciparum in erythrocytes, SYBR Green DNA, 72 h; series mostly up to 28.7 µM
Procedure, shortened: as §1

CP194 = test: as above; conditions: P. falciparum in erythrocytes, SYBR Green DNA, 72 h; series mostly up to 28.7 µM
Procedure, shortened: as §1

CP201 = test: as above; conditions: P. falciparum in erythrocytes, SYBR Green DNA, 72 h; series mostly up to 28.7 µM
Procedure, shortened: as §1

CP203 = test: as above; conditions: P. falciparum in erythrocytes, SYBR Green DNA, 72 h; series mostly up to 28.7 µM
Procedure, shortened: as §1

CP211 = test: as above; conditions: P. falciparum in erythrocytes, SYBR Green DNA, 72 h; series mostly up to 28.7 µM
Procedure, shortened: as §1

CP215 = test: as above; conditions: P. falciparum in erythrocytes, SYBR Green DNA, 72 h; series mostly up to 28.7 µM
Procedure, shortened: as §1

CP217 = test: as above; conditions: P. falciparum in erythrocytes, SYBR Green DNA, 72 h; series mostly up to 28.7 µM
Procedure, shortened: as §1

CP237 = test: as above; conditions: P. falciparum in erythrocytes, SYBR Green DNA, 72 h; series mostly up to 28.7 µM
Procedure, shortened: as §1

CP238 = test: as above; conditions: P. falciparum in erythrocytes, SYBR Green DNA, 72 h; series mostly up to 28.7 µM
Procedure, shortened: as §1

CP247 = test: as above; conditions: P. falciparum in erythrocytes, SYBR Green DNA, 72 h; series mostly up to 28.7 µM
Procedure, shortened: as §1

[2] = at 28.7 µM (top of the series), parasite line A
[3] = at 28.7 µM (top of the series), parasite line B
[4] = at 12.8 µM (top of the series), parasite line A
[5] = at 12.8 µM (top of the series), parasite line B

COc1ccccc1OC(=O)Oc1ccccc1OC
inactive: activity, negative = inhibition [1, 2] -1.25% | activity, negative = inhibition [1, 3] 5.57% | Potency (3D7) | Potency (7G8) | Potency (AA1029) | Potency (AS120) | Potency (ATS189) | Potency (ATS95) | Potency (C2A) | Potency (CP185) | outcome (CP191) | outcome (CP192) | outcome (CP194) | outcome (CP201) | Potency (CP203) | outcome (CP211) | Potency (CP215) | outcome (CP217) | Potency (CP237) | Potency (CP238) | Potency (CP247)

O=c1[nH]cnc2nc[nH]c12
inactive: activity, negative = inhibition [1, 2] -7.68% | activity, negative = inhibition [1, 3] 15.5% | Potency (3D7) | Potency (7G8) | Potency (AA1029) | Potency (AS120) | Potency (ATS189) | Potency (ATS95) | Potency (C2A) | Potency (CP185) | outcome (CP191) | outcome (CP192) | outcome (CP194) | outcome (CP201) | Potency (CP203) | outcome (CP211) | Potency (CP215) | outcome (CP217) | Potency (CP237) | Potency (CP238) | Potency (CP247)

CC(C)C[C@@H](N)C(=O)O
inactive: activity, negative = inhibition [1, 2] 7.68% | activity, negative = inhibition [1, 3] 22.5% | Potency (3D7) | Potency (7G8) | Potency (AA1029) | Potency (AS120) | Potency (ATS189) | Potency (ATS95) | Potency (C2A) | Potency (CP185) | outcome (CP191) | outcome (CP192) | outcome (CP194) | outcome (CP201) | Potency (CP203) | outcome (CP211) | Potency (CP215) | outcome (CP217) | Potency (CP237) | Potency (CP238) | Potency (CP247)

NC(=O)CC[C@@H](N)C(=O)O
inactive: activity, negative = inhibition [1, 2] 3.38% | activity, negative = inhibition [1, 3] 6.23% | Potency (3D7) | Potency (7G8) | Potency (AA1029) | Potency (AS120) | Potency (ATS189) | Potency (ATS95) | Potency (C2A) | Potency (CP185) | outcome (CP191) | outcome (CP192) | outcome (CP194) | outcome (CP201) | Potency (CP203) | outcome (CP211) | Potency (CP215) | outcome (CP217) | Potency (CP237) | Potency (CP238) | Potency (CP247)

OCc1ccc(Cl)cc1Cl
inactive: activity, negative = inhibition [1, 2] -3.83% | activity, negative = inhibition [1, 3] -17.4% | Potency (3D7) | Potency (7G8) | Potency (AA1029) | Potency (AS120) | Potency (ATS189) | Potency (ATS95) | Potency (C2A) | Potency (CP185) | outcome (CP191) | outcome (CP192) | outcome (CP194) | outcome (CP201) | Potency (CP203) | outcome (CP211) | Potency (CP215) | outcome (CP217) | Potency (CP237) | Potency (CP238) | Potency (CP247)

C[N+](C)(C)CC[N+]1(C)Cc2c(Cl)c(Cl)c(Cl)c(Cl)c2C1
inactive: activity, negative = inhibition [1, 2] 5.09% | activity, negative = inhibition [1, 3] 9.42% | Potency (3D7) | Potency (7G8) | Potency (AA1029) | Potency (AS120) | Potency (ATS189) | Potency (ATS95) | Potency (C2A) | Potency (CP185) | outcome (CP191) | outcome (CP192) | outcome (CP194) | outcome (CP201) | Potency (CP203) | outcome (CP211) | Potency (CP215) | outcome (CP217) | Potency (CP237) | Potency (CP238) | Potency (CP247)

Cc1ccccc1N=Nc1ccc(N=Nc2c(O)ccc3ccccc23)c(C)c1
inactive: activity, negative = inhibition [1, 2] 3.72% | activity, negative = inhibition [1, 3] 9.83% | Potency (3D7) | Potency (7G8) | Potency (AA1029) | Potency (AS120) | Potency (ATS189) | Potency (ATS95) | Potency (C2A) | Potency (CP185) | outcome (CP191) | outcome (CP192) | outcome (CP194) | outcome (CP201) | Potency (CP203) | outcome (CP211) | Potency (CP215) | outcome (CP217) | Potency (CP237) | Potency (CP238) | Potency (CP247)

Cc1cccc(Nc2ccccc2C(=O)O)c1C
inactive: activity, negative = inhibition [1, 2] -4.38% | activity, negative = inhibition [1, 3] 15.2% | Potency (3D7) | Potency (7G8) | Potency (AA1029) | Potency (AS120) | Potency (ATS189) | Potency (ATS95) | Potency (C2A) | Potency (CP185) | outcome (CP191) | outcome (CP192) | outcome (CP194) | outcome (CP201) | Potency (CP203) | outcome (CP211) | Potency (CP215) | outcome (CP217) | Potency (CP237) | Potency (CP238) | Potency (CP247)

O=c1[nH]c2cc(C(F)(F)F)c(N3CCOCC3)cc2n(CP(=O)(O)O)c1=O
inactive: activity, negative = inhibition [1, 2] 11.3% | activity, negative = inhibition [1, 3] -0.254% | Potency (3D7) | Potency (7G8) | Potency (AA1029) | Potency (AS120) | Potency (ATS189) | Potency (ATS95) | Potency (C2A) | Potency (CP185) | outcome (CP191) | outcome (CP192) | outcome (CP194) | outcome (CP201) | Potency (CP203) | outcome (CP211) | Potency (CP215) | outcome (CP217) | Potency (CP237) | Potency (CP238) | Potency (CP247)

CCc1cccc(CC)c1NC(=O)CN(CC(=O)O)CC(=O)O
inactive: activity, negative = inhibition [1, 4] 1.37% | activity, negative = inhibition [1, 5] 6.7%

NS(=O)(=O)c1cc2c(cc1C(F)(F)F)NCNS2(=O)=O
inactive: activity, negative = inhibition [1, 4] 2.71% | activity, negative = inhibition [1, 5] 5.88%

Nc1ccncc1N
inactive: activity, negative = inhibition [1, 2] 9.9% | activity, negative = inhibition [1, 3] 5.99% | Potency (3D7) | Potency (7G8) | Potency (AA1029) | Potency (AS120) | Potency (ATS189) | Potency (ATS95) | Potency (C2A) | Potency (CP185) | outcome (CP191) | outcome (CP192) | outcome (CP194) | outcome (CP201) | Potency (CP203) | outcome (CP211) | Potency (CP215) | outcome (CP217) | Potency (CP237) | Potency (CP238) | Potency (CP247)

CC(C(=O)O)c1ccc2c(c1)Cc1cccnc1O2 (stereo not given)
inactive: activity, negative = inhibition [1, 2] 5.68% | activity, negative = inhibition [1, 3] -1.86% | Potency (3D7) | Potency (7G8) | Potency (AA1029) | Potency (AS120) | Potency (ATS189) | Potency (ATS95) | Potency (C2A) | Potency (CP185) | outcome (CP191) | outcome (CP192) | outcome (CP194) | outcome (CP201) | Potency (CP203) | outcome (CP211) | Potency (CP215) | outcome (CP217) | Potency (CP237) | Potency (CP238) | Potency (CP247)

Cc1cccc(C(=O)O)c1O
inactive: activity, negative = inhibition [1, 2] 14.5% | activity, negative = inhibition [1, 3] 2.46% | Potency (3D7) | Potency (7G8) | Potency (AA1029) | Potency (AS120) | Potency (ATS189) | Potency (ATS95) | Potency (C2A) | Potency (CP185) | outcome (CP191) | outcome (CP192) | outcome (CP194) | outcome (CP201) | outcome (CP211) | Potency (CP215) | outcome (CP217) | Potency (CP237) | Potency (CP238) | Potency (CP247)

N[C@@H](Cc1ccc(O)cc1)C(=O)O
inactive: activity, negative = inhibition [1, 2] 13.6% | activity, negative = inhibition [1, 3] 10.5% | Potency (3D7) | Potency (7G8) | Potency (AA1029) | Potency (AS120) | Potency (ATS189) | Potency (ATS95) | Potency (C2A) | Potency (CP185) | outcome (CP191) | outcome (CP192) | outcome (CP194) | outcome (CP201) | outcome (CP211) | Potency (CP215) | outcome (CP217) | Potency (CP237) | Potency (CP238) | Potency (CP247)
